From PubChem BioAssay
The full list was thinned out, with hits kept by preference.
HT1080NT lethal: kills 2HG-producing HT-1080-NT fibrosarcoma cells | HT-1080-NT fibrosarcoma viability, CellTiter-Glo ATP luminescence, 48 h | 360,000 tested, 1.6% active | Potency, µM (top dose mostly 46.1 µM), for inactives: top-dose activity, negative = less viability, usual class: cytotoxic;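 note: NT is the 2HG producing partner of a matched IDH1 knockdown line; potency is the fitted concentration of half-maximal effect; 0% = DMSO-treated cells and -100% = media-only wells without cells; nearly all actives have a fitted effect of over 55% in size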
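Fibrosarcoma NT cells, 750 per well in 5% FBS RPMI, were exposed to compound for 48 hours. Viability: CellTiter-Glo luminescence.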
HT1080 IDH1KD tx: kills HT-1080 cells with IDH1 knockdown | HT-1080 IDH1 knockdown viability, ATP luminescence, 48 h | Potency, µM (doses to about 46.1 µM), for the others: top-dose activity, negative = toxicity, most hits filed as cytotoxic | 360,000 tested, 2% active;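 note: potency is the fitted concentration of half-maximal effect; 0% = DMSO wells and -100% = cell-free medium wells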
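IDH1KD HT-1080 cells, 750/well, RPMI + 5% FBS; compound pinned after 2 h settling; 48 h, 37 °C; CellTiter-Glo luminescence; % activity normalised to DMSO and no-cell wells; curves fitted, classed by r2 and efficacy.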
IL1B secr inh: inhibitors of inflammasome signaling (IL-1 beta secretion). 360,000 tested, 4.7% active. activity change, % at 57.5 µM. THP-1 LPS/ATP IL-1B secretion, AlphaLISA, 16 h; stronger effect = lower value; in the data active = activity change below about -50%; inconclusive = mostly about -30% to -49%
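Secreted IL-1B measured by AlphaLISA bead assay after 16 h compound exposure of THP-1 cells; compounds (final up to 57.5 uM) added 1 h before LPS (250 ng/mL) and ATP (1.25 mM) stimulation; lower signal means less secretion.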
TDP1 cell noCPT: qHTS for Inhibitors of human tyrosyl-DNA phosphodiesterase 1 (TDP1): qHTS in cells in absence of CPT | AID 686978, 2013 | DT40 Tdp1-/- hTDP1 cells, no CPT, ATP luminescence, 48 h | Potency, µM (doses to about 46.2 µM), for inactives: at the highest dose activity change, negative = growth inhibition, hits mostly inhibitors | 420,000 tested, 15% active; note: potency is the fitted concentration of half-maximal effect; nearly all actives have a fitted effect of over 55% in size
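Growth of hTDP1-complemented DT40 Tdp1-knockout cells is measured by ATP luminescence after at least 48 hr compound exposure at 37 °C, with DMSO substituting for the 20 nM CPT used in the parallel screen.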
12-LOX inh: inhibitors of human 12S-lipoxygenase ALOX12; AID 1671190; purified 12hLO, xylenol orange hydroperoxide absorbance; 580,000 tested, 1.1% active; Potency, µM (highest dose often 108 µM), without a hit: at the top dose activity change, negative = inhibition, hits mostly inhibitors; note: potency is the fitted concentration of half-maximal effect
Target sequence (P18054 whole entry, looked up): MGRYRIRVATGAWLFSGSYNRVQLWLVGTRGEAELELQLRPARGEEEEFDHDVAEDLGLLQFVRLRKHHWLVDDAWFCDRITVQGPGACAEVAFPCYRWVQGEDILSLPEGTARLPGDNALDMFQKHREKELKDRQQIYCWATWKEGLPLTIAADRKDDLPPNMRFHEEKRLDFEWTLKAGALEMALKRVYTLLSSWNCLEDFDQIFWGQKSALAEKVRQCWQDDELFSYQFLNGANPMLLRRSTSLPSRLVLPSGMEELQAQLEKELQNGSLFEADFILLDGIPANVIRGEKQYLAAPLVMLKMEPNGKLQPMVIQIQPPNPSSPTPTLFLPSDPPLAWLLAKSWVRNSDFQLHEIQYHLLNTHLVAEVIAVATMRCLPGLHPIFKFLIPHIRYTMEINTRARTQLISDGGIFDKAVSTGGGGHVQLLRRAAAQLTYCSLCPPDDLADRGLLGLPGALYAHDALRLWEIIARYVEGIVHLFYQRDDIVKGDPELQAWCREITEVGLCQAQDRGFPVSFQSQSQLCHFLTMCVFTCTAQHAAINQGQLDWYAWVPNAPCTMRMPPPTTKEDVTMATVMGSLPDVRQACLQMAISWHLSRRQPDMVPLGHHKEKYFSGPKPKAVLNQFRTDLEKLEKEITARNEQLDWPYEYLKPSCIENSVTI
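Purified human 12hLO at 150 nM in 25 mM Hepes, 0.01% Triton X-100, pH 7.0, preincubated 15 min at room temperature with compound. Reaction started with 40 uM arachidonic acid, 30 min at room temperature. Hydroperoxide measured by Fe-xylenol orange, 573/405 nm absorbance ratio.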
DT40 TDP1 CPT: DT40-hTDP1 cell growth loss with CPT. 420,000 tested, 12% active. Potency, µM (series often up to 46.2 µM), for the others: at the top dose activity change, negative = growth inhibition, most hits filed as inhibitors. chicken DT40 Tdp1-/-;hTDP1 cells + 20 nM CPT, ATP luminescence, 48 h; note: potency is the fitted concentration of half-maximal effect; nearly all actives have a fitted effect of over 55% in size
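Cell growth measured by CellTiter-Glo luminescence after a minimum 48 h, 37 C compound exposure with 20 nM CPT in Tdp1-knockout DT40 cells stably expressing hTDP1, seeded 400/well; qHTS titration format.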
* = called active by the depositor; ? = inconclusive; / = no result given; [ ] = remark or other dose. Unless noted, calls come from the whole dose curve; as a rule, active = well fitted curve in the direction sought with a large enough effect; inconclusive = small, poorly fitted or top-dose-only effect, or another doubt; inactive = no such curve, though single readings can be large; an effect the other way counts as inactive or inconclusive. Unless noted, % is set by controls: 0 for no effect and ±100 for the full control effect.

SMILES	HT1080NT lethal	HT1080 IDH1KD tx	IL1B secr inh	TDP1 cell noCPT	12-LOX inh	DT40 TDP1 CPT
COc1cccc(NC(=O)NCc2c(-c3ccccc3)noc2C)c1	-2%	8%	19	?	?	-30%
O=C(CCc1ncc(-c2ccc(F)cc2F)o1)Nc1ccc(S(=O)(=O)N2CCCC2)cc1	/	/	/	/	-4%	/
COc1ccc(NC(=O)c2cccc(F)c2)cc1Cl	1%	1%	-23	-10%	15%	-5%
Cc1ccc(SCc2cc(=O)[nH]c(Nc3nc(C)c4ccccc4n3)n2)cc1	-19%	-13%	-7	?	?	12µM*
O=C1NCc2ccccc2CC12CCCN(Cc1ccccc1Cl)C2 (stereo not given)	/	/	/	/	2%[6.33 µM]	/
CCC(=O)NCCc1cccc2cccnc12	/	/	/	/	7%	/
COc1cc(C(=O)Nc2nc3ccccc3[nH]2)ccc1OC(F)F	?	?	-20	15µM*	-19%	21µM*
COc1cccc(N2CCN(c3ncnc4onc(-c5ccc(Cl)cc5)c34)CC2)c1	/	/	/	16µM*	-13%	?
CC1CC(=O)Nc2ccccc2S1(=O)=O (stereo not given)	-5%	0%	1	?	4%	4%
COc1cc(CC(=O)NC(c2ccccc2)c2ccccc2)cc(OC)c1OC	3%	11%	28	13µM*	13%	15µM*
O=C(COCc1cc(-c2ccc(F)cc2)on1)Nc1cccc(C(F)(F)F)c1	/	/	/	?	-4%	?
Nc1cc(S(=O)(=O)Nc2ccccc2Cl)ccc1N1CCOCC1	-7%	1%	11	?	-1%	?
COc1cccc(NC(=O)CSC2=Nc3ccccc3N=C(c3ccc(F)cc3)C2)c1	/	/	/	?	-11%	18µM*
Cc1csc(N2CCCN(CC(=O)Nc3cc(C)on3)CC2)n1	/	/	/	/	7%	/
CCn1nccc1C(=O)N1CCC2(CC1)N(Cc1cccc(F)c1)C(=O)CS2=O (stereo not given)	/	/	/	/	29%	/
Cc1cc(C)cc(NC(=O)c2ccc(Oc3nccnc3N3CCCCC3)cc2)c1	/	/	/	/	-11%	/
Cc1cc(C)cc(N(CC(=O)NCc2ccco2)S(=O)(=O)c2c(C)noc2C)c1	11%	3%	-12	-24%	-12%	-27%
COc1ccc(NC(=O)CCCN2C(=O)CN(C)C2=O)cc1Cl	12%	13%	10	-9%	0%	18%
COC(=O)c1ccc2c(c1)C(C)(C)C(/C=C/c1ccccc1O)=[N+]2C	4.5µM*	3.5µM*	-100*	3.2µM*	?	3.2µM*
CCOC(=O)c1c(NC(=O)/C=C/c2ccc(OCC)cc2)sc(C)c1C	/	/	/	/	-4%	/
Cc1c(Cl)cccc1NC(=O)Cn1c(C)cc2nc3n(c(=O)c21)CCCC3	/	/	/	/	5%	/
CCCCn1c2ccc(F)cc2c2nnc(SCCN3CCOCC3)nc21	?	?	-22	29µM*	-9%	?
O=C(Cn1nc2c(cc1=O)CCCC2)Nc1ccc(C(F)(F)F)cc1	/	/	/	/	7%	/
CCn1c2ccccc2c2c3ncc4cccn4c3ccc21	-4%	-28%	-76*	6.5µM*	0%	4.1µM*
CCN(N=O)c1ccc(/C=C/c2ccnc3ccccc23)cc1	/	/	/	6.3µM*	/	6.3µM*
SMILES	HT1080NT lethal	HT1080 IDH1KD tx	IL1B secr inh	TDP1 cell noCPT	12-LOX inh	DT40 TDP1 CPT
CC(C)CCN(C(=O)CCSc1ccc(F)cc1)c1c(N)n(Cc2ccccc2)c(=O)[nH]c1=O	0%	-20%	-10	?	-5%	?
COc1ccc(N2C(S)=C(C#N)C(=O)NC2c2ccco2)cc1 (stereo not given)	2%	-9%	4	?	45µM*	?
CNC(=O)c1ccc2nc(-c3cccc(C)c3)c(-c3cccc(C)c3)nc2c1	/	/	/	10µM*	/	11µM*
COCCNC(=O)/C(C#N)=C1\N=C(NC(=O)c2ccco2)c2ccccc21	15%	8%	?	?	7%	?
Cc1ccc(/C=N/NC(=O)c2ccccc2OCc2cccc(Br)c2)o1	-30%	-2%	-99*	7.3µM*	-29%	6.5µM*
COC(=O)c1ccc(-n2c(C)cc(C(=O)CSc3ccc(NC(C)=O)cc3)c2C)cc1	-4%	-10%	-21	23µM*	-16%	?
CCOC(=O)c1ccc(N2C(=O)c3[nH]nc(-c4ccc(OC)cc4)c3C2c2cccc(O)c2)cc1 (stereo not given)	/	/	/	21µM*	0%	18µM*
COc1ccc(-c2nnc(SCc3cc(=O)c4cc(C)cc(C)c4[nH]3)n2C)cc1	/	/	/	18µM*	-21%	23µM*
O=c1ccsn1Cc1ccccc1	?	23µM*	-101*	0.65µM*	?	0.29µM*
COc1cccc(OC)c1-c1cc(CCCc2cc(-c3c(OC)cccc3OC)nc3ccccc23)c2ccccc2n1	/	/	/	13µM*	/	?
O=C(Nc1ccc(F)cc1)C1CCCN(c2ncnc3c2nc2n3CCCCC2)C1 (stereo not given)	/	/	/	12µM*	?	13µM*
